{
  "source": "PubChem BioAssay (EPA / NIEHS)",
  "note": "Inconclusive results are not listed. Activity calls are given as the source filed them. The calls were made as follows: active = hit-call score of the fitted dose curve at least 0.9, where 1 is the maximum; inconclusive = response in the unintended direction; inactive = score below 0.9.",
  "data": [
    {"test": "CCTE_Mundy_HCI_hN2_NOG_NeuriteCount: CCTE's Neurite Outgrowth Assay in human hN2 cells for Neurite Count, Mundy Lab (AID 2284219)", "method": "CCTE_Mundy_HCI_hN2_NOG is a multiplexed, cell-based-readout assay that uses immature neurons derived from hNP1 neuroprogenitor cells with measurements taken at 50.33 hours after chemical dosing in a microplate: 96-well plate.CCTE_Mundy_HCI_hN2_NOG_NeuriteCount is one of four components of the CCTE_Mundy_HCI_hN2_NOG assay. It measures neurite outgrowth related to number of neurites using High Content Imaging of fluorescently labelled markers.[…] Using a type of morphology reporter, loss -of-signal activity can be used to understand developmental effects.\nExposure starts 2 hours post-plating by adding 10 ul of the working solution to 90 ul of media in the wells for a 1/10 dilution. Forty-eight hours after chemical treatment cells are fixed by direct addition of 100 ul of warm (37C) Dulbecco's phosphate buffered saline (DPBS) fixative solution containing 8% paraformaldehyde, 8% sucrose, and 0.1% of 3 mg/ml Hoechst 33342 into each well. Primary antibodies are prepared by dilution in Immunocytochemical Staining Buffer (ISB), 10X Dulbecco's PBS, 0.1% Saponin, 5% Bovine Serum Albumin, 0.5% NaN3 (Sodium Azide) and betaIII-tubulin (rabbit anti-betaIII-tubulin, 1:800) followed by Alexa Fluor-488 secondary (1:500) to label neuronal cell bodies and neurites. A Cellomics ArrayScan VTi HCS Reader is used for automated image acquisition and analysis of neurite outgrowth.", "values": [
      {"smiles": "CCC[CH2][Sn]([CH2]CCC)([CH2]CCC)[O][Sn]([CH2]CCC)([CH2]CCC)[CH2]CCC", "AC50": "0.0478 µM (active)"},
      {"smiles": "C[n+]1ccc(-c2cc[n+](C)cc2)cc1", "outcome": "inactive"},
      {"smiles": "Brc1ccc(Oc2ccc(Br)cc2Br)c(Br)c1", "AC50": "8.93 µM (active)"},
      {"smiles": "C=CCN1CC[C@]23c4c5ccc(O)c4O[C@H]2C(=O)CC[C@@]3(O)[C@H]1C5", "outcome": "inactive"},
      {"smiles": "[CH3][Hg][Cl]", "AC50": "0.118 µM (active)"},
      {"smiles": "O.O.O.O.O.[Cd+2].[Cd+2].[Cl-].[Cl-].[Cl-].[Cl-]", "AC50": "30 µM (active)"},
      {"smiles": "CN[C@]1(c2ccccc2Cl)CCCCC1=O", "outcome": "inactive"},
      {"smiles": "CC(=O)[O-].CC(=O)[O-].O.O.O.[Pb+2]", "AC50": "2.19 µM (active)"},
      {"smiles": "[CH3][Sn]([CH3])[CH3]", "outcome": "inactive"},
      {"smiles": "CN1C(=O)CN=C(c2ccccc2)c2cc(Cl)ccc21", "outcome": "inactive"},
      {"smiles": "O=[As]O", "AC50": "6.15 µM (active)"},
      {"smiles": "O=C(O)CNCP(=O)(O)O", "outcome": "inactive"}
    ]}
  ]
}
